From PubChem BioAssay (NCATS)
Inconclusive results are not listed. A call without a number means that no potency is given here. Calls of active or inactive are those of the source. Calls follow the shape of the dose curve; as a rule, active = well fitted cell-killing curve with a large enough effect; inconclusive = small, poorly fitted or top-dose-only effect, or effect the other way; inactive = no such curve, though single readings can be large or run the other way.

Key:
[1] = Viability qHTS for spleen associated tyrosine kinase inhibitor (SYKi) naive MV4-11 cells (AID 1963823); details: MV4-11 AML viability, CellTiter-Glo luminescence, 72 h; series mostly up to 45 µM; also: nearly all actives have a fitted effect of over 40% in size
Method in brief: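 CellTiter-Glo luminescence, 10 min room-temperature incubation, gave viability. Cells: naive MV4-11 (500/well), treated 72 hr at 37 C, 5% CO2.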

[2] = Viability qHTS for spleen associated tyrosine kinase inhibitor (SYKi) drug resistant MV4-11 cells (AID 1963824); details: SYKi-resistant MV4-11 viability, CellTiter-Glo, 72 h; series mostly up to 45 µM; also: nearly all actives have a fitted effect of over 35% in size
Method in brief: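 SYK-inhibitor-resistant MV4-11 AML cells were seeded at 500 per well onto compound and cultured 72 hours (37 °C, 5% CO2). CellTiter-Glo was then added, and after 10 min at room temperature, luminescence gave viability.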
Potency is read from the fitted curve at half-maximal effect.

Structure (SMILES) | Potency [1] | Potency [2]
Cc1nc(CN(C)c2ncnc3ccc(-c4ccc5c(c4)OCO5)cc23)cs1 | 3.26 µM (active) | 5.8 µM (active)
CC(=O)C=C=C1C(C)(C)CC(O[C@@H]2O[C@H](CO)[C@@H](O)[C@H](O)[C@H]2O)CC1(C)O (some centres undefined) | inactive | inactive
C=C(CCO[C@@H]1O[C@H](CO)[C@@H](O)[C@H](O)[C@H]1O)C(=O)O | inactive | inactive
CNC1(C)C2CCC(C2)C1(C)C (centres undefined) | inactive | inactive
CC(C)Oc1ccc(-c2nc(-c3cccc4c3CCC4NCCC(=O)O)no2)cc1C#N (centres undefined) | inactive | inactive
CC1(C)CC[C@]2(C(=O)O[C@@H]3O[C@H](CO)[C@@H](O)[C@H](O)[C@H]3O)CC[C@]3(C)C(=CCC4[C@@]5(C)C[C@@H](O)[C@H](O)C(CO)(CO)C5CC[C@]43C)C2[C@@H]1O (some centres undefined) | inactive | inactive
Cc1cc(C)c(Nc2ccnc(Nc3ccc(C#N)cc3)n2)c(C)c1 | 2.31 µM (active) | 4.11 µM (active)
C=CC(C)(CC/C=C(\C)C(=O)OC)OC1OC(COC(=O)CC(C)(O)CC(=O)O)C(OC2OC(CO)C(O)C(O)C2O)C(O)C1O (centres undefined) | inactive | inactive
COc1c/c(=C2\C=c3ccccc3=N2)[nH]/c1=C\c1[nH]c(C)cc1C | 5.17 µM (active) | 5.8 µM (active)
COC(=O)c1ccc(OC)cc1O[C@@H]1O[C@H](CO[C@@H]2OC[C@@H](O)[C@H](O)[C@H]2O)[C@@H](O)[C@H](O)[C@H]1O | inactive | inactive
CC(=O)Oc1ccc(C2(c3ccc(OC(C)=O)cc3)Oc3ccccc3NC2=O)cc1 | 5.8 µM (active) | 2.99 µM (active)
O=C(/C=C/c1ccccc1)OC[C@]12O[C@H]1[C@@H](O)[C@@H]1C=CO[C@@H](O[C@@H]3O[C@H](CO)[C@@H](O)[C@H](O)[C@H]3O)[C@@H]12 | inactive | inactive
COC(=O)C[C@H]1C(C)(C)[C@H](OC(=O)C(C)C)[C@@]2(O)C(=O)[C@]1(C)C1CC[C@]3(C)C(CC(=O)O[C@H]3c3ccoc3)[C@]13O[C@@H]32 (some centres undefined) | inactive | inactive
O=C(O[C@H]1[C@@H]2C[C@@H]3OC[C@](O)([C@@H]1Cl)[C@H]2C(O[C@@H]1O[C@H](CO)[C@@H](O)[C@H](O)[C@H]1O)O3)c1ccc(O)c(O)c1 (some centres undefined) | inactive | inactive
C=C1C(=O)O[C@@H]2/C=C(\C)CC/C=C(/C=O)[C@H](OC)[C@@H](OC(=O)C(C)C)[C@@H]12 | 4.04 µM (active) | 2.55 µM (active)
COc1ccc(C[C@H](C)NC[C@@H](O)c2ccc(O)c(NC=O)c2)cc1 | inactive | inactive
Cc1ccc(-c2nn(C(C)(C)C)c3ncnc(N)c23)cc1 | 3.66 µM (active) | 8.2 µM (active)
CC(=O)O[C@@H]1[C@@H](O)[C@H](C)O[C@@H](O[C@H]2[C@@H]3C=CO[C@@H](O[C@@H]4O[C@H](CO)[C@@H](O)[C@H](O)[C@H]4O)[C@@H]3[C@@]3(CO)O[C@@H]23)[C@@H]1OC(=O)/C=C/c1ccccc1 | inactive | inactive
COc1c(C)c(OCC(O)C(C)(C)O)cc2c1COC2=O (centres undefined) | inactive | inactive
CO[C@H]1/C=C/C=C/C=C/C[C@H](OC(=O)[C@@H](C)NC(=O)C2CCCCC2)[C@H](C)[C@@H](O)/C(C)=C/CCc2cc(O)cc(c2)NC(=O)C1 | 0.0968 µM (active) | 0.109 µM (active)
CC(=O)N(O)CCCCCN1C(=O)CCC1=O | inactive | inactive
CC/C=C/C=C/C1(C)OC(CC(CO)OC)=CC1=O (centres undefined) | 20.6 µM (active) | 23.1 µM (active)
Cc1ccc(NS(=O)(=O)c2cc3c(cc2N[C@@H](C)CO)NC(=O)CC3)cc1C | 20.6 µM (active) | 20.6 µM (active)
C/C=C1\[C@H](O[C@@H]2O[C@H](CO)[C@@H](O)[C@H](O)[C@H]2O)OC=C(C(=O)OC)[C@H]1CC(=O)O | inactive | inactive
CCOc1c2c(c(OCC)c3ccccc13)C(=O)N(c1ccc(CC(=O)NS(=O)(=O)c3ccccc3)cc1)C2 | inactive | inactive
COc1ccc(CCC(=O)c2c(O)cc(O[C@@H]3O[C@H](CO)[C@@H](O)[C@H](O)[C@H]3O[C@@H]3O[C@@H](C)[C@H](O)[C@@H](O)[C@H]3O)cc2O)cc1O | inactive | inactive
Cc1cc(-c2cnc(N)c3c(-c4ccc5scnc5c4)csc23)n(C)n1 | 1.3 µM (active) | 2.59 µM (active)
